Among all 340,000 compounds or so, about 2,100 (0.62%) were called active. These entries were drawn from the full list. Potency and affinity values are given separately. Values without a mark were called inactive.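 Rule for the calls: active = first-screen hits whose inhibition reached a set limit at any dose in the follow-up dose series; inconclusive = inhibition above the set first-screen limit but never retested; inactive = the rest.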

The text below walks through data of PubChem BioAssay AID624330 (Southern Research Specialized Biocontainment Screening …, 2012).

Rac GTPase-activating protein 1 (Homo sapiens), sequence (Q9H0H5 whole entry, looked up): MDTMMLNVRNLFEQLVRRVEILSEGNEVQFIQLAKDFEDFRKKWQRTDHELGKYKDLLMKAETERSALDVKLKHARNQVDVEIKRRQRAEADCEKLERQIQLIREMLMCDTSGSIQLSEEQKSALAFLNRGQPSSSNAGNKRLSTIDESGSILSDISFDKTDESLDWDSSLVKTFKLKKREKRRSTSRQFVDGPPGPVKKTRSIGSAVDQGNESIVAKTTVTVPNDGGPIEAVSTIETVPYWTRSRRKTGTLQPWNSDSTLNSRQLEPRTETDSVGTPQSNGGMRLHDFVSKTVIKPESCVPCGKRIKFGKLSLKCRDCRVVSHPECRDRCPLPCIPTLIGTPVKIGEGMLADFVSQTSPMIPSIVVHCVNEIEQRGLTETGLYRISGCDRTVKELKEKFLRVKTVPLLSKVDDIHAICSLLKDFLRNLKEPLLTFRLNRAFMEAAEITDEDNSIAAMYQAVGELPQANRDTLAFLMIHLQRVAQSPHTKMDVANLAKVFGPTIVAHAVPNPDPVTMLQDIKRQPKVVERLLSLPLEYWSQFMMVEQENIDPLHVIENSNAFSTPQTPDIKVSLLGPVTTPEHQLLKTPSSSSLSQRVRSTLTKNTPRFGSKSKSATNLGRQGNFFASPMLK

This experiment concerns the target Rac GTPase-activating protein 1 (Homo sapiens) (UniProt Q9H0H5). Put plainly: blockers of MgcRacGAP-driven Rac1 GTP hydrolysis – biochemical, ADP Hunter fluorescence, primary and confirmatory, confirmation (AID 624330).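 Note: fluorescence reports GDP produced by GAP-driven GTP hydrolysis.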 Particulars: MgcRacGAP-stimulated Rac1 GTP hydrolysis, at 30 µM, hits give high values, GST-tagged Rac1 F28L mutant substrate.
Consider `COCCCC1CCN(C(=O)C2CCC(=O)N(Cc3cccc(F)c3)C2)CC1` (stereo unspecified), for which the inhibition (commonly the change of the read-out against control, counted positive when it falls) was 7.1%.
In the case of `O=S(=O)(/C(=C/c1ccc(C(F)(F)F)cc1)c1nc2ccccc2[nH]1)c1ccccc1`, the inhibition was 4.87%.
`CN1CCc2c1nc1ccccc1c2N` (tested in a mixture with another compound): the inhibition is 13.1%.
Regarding `Cc1cccc2c(N)c3c(nc12)CCCC3` (tested in a mixture with another compound), the inhibition was 16.8%.
On to `COc1ccc(CNC(=O)Cn2cc3c(n2)CCCCC3)cc1`, for which the inhibition is 7.34%.
With `O=C1OC(c2ccccc2)=N/C1=C\N1CCCCC1`, the inhibition was -1.27%.
On to `O=C1OC(c2ccccc2)=C/C1=C/N1CCCCC1`, for which the inhibition is 30.7%.
For the molecule `CCN(C(=O)c1c(C)noc1C)c1c(N)n(Cc2ccccc2)c(=O)[nH]c1=O`, the inhibition is 5.68%.
The figure for `CCn1c(=O)c(C(=O)NCc2ccc(F)cc2)c(O)c2ccccc21` is 10.4%; for `CSc1ccc(C#N)cc1NC(=O)c1ccc(Cl)cc1Cl` it is 7.34%; for `NC1=NC(=O)/C(=C\c2cccs2)S1` it is -1.57%.
Regarding `NC1=NC(=O)/C(=C/c2cccs2)S1`, the inhibition was 4.92%.
Regarding `CCCn1c(N)c(C(=O)CSc2nnc(-c3cccs3)n2C2CC2)c(=O)[nH]c1=O`, the inhibition was 1.21%.
Regarding `O=C(CCN1CCN(c2ccccc2)CC1)NNC(=O)c1ccccc1`, the inhibition is 10.2%.
`Cc1ccc(NS(=O)(=O)c2cc(N)ccc2Cl)c(C)c1`: the inhibition is 11.7%.
In the case of `CNS(=O)(=O)c1cc(N)ccc1C`, the inhibition is 5.24%.
On to `Cc1cc(C)cc(NC(=S)N2CCCC2)c1`, for which the inhibition is 4.82%.
In the case of `Oc1ccc(/C=N/Nc2ccnc3cc(Cl)ccc23)c(O)c1O`, the inhibition is 15.3%.
On to `Clc1ccc(NNc2ccnc3cc(Cl)ccc23)cc1`, for which the inhibition is 6.46%.
As to `C/C(=N/Nc1ccnc2cc(Cl)ccc12)c1ccc(N)cc1`, the inhibition was 18.6%.
In the case of `Clc1ccc2c(N/N=C/c3ccc(Br)cc3)ccnc2c1`, the inhibition was 7.12%.
Take `CC(=O)c1ccc(N2CCN(c3ccnc4cc(Cl)ccc34)CC2)cc1`: the inhibition was 1.01%.
Consider `C/C(=N/Nc1ccnc2cc(Cl)ccc12)c1ccc(O)cc1`, for which the inhibition was 18.6%.
For the molecule `CCOc1ccc(Nc2ccnc3cc(Cl)ccc23)cc1`, the inhibition was 6.93%.
The figure for `COc1ccc(N2CCN(c3ccnc4cc(Cl)ccc34)CC2)cc1` is 13.2%; for `CN(C)CCNC(=O)NC(=O)c1ccc(Cl)cc1` it is 7.5%; for `CCOCCCNC(=S)Nc1ccc2nc3n(c(=O)c2c1)CCCCC3` it is -1.06%.
As for `CC(C)C(=O)N1CCN(CCN2C(=O)c3cccc4cccc(c34)C2=O)CC1`, the inhibition is 12.5%.
Consider `COC(=O)c1c(C)[nH]c(C(=O)C(C)OC(=O)c2ccco2)c1C` (stereo unspecified), for which the inhibition was 5.7%.
Regarding `Cc1ccc(N(C(C)C(=O)Nc2ccccc2C(=O)N2CCOCC2)S(C)(=O)=O)cc1C` (stereo unspecified), the inhibition was 10.3%.
Consider `O=C1c2ccccc2C(=O)c2[nH]c(=O)[nH]c21`, for which the inhibition is 8.15%.
As to `COCCNC(=S)NNc1ccc(Cl)c(C(=O)O)c1`, the inhibition was 7.21%.
In the case of `CCOC(=O)c1c(N2C(=O)Nc3ccccc3N2O)sc2c1CCCCC2`, the inhibition was 14.2%.
Take `CC1(C(=O)O)CCC(C(N)=O)C1(C)C` (stereo unspecified): the inhibition was 5.23%.
For the molecule `O=C(O)C1OC2OC3(CCCCC3)OC2C2OC3(CCCCC3)OC12` (stereo unspecified), the inhibition is -5.5%.
In the case of `CC(=O)Nc1ccc(NC(=O)C(=O)c2cn(CC(=O)N3CCCC3)c3ccccc23)cc1`, the inhibition is 4.85%.
With `Cc1cc(C)n2ncc(C(=O)NCc3ccccc3)c2n1`, the inhibition was 0.67%.
As for `COc1ccc(/C=N/NC(=S)Nc2cccc(C(=O)O)c2)cc1OC`, the inhibition is -9.15%.
The figure for `CN(C)S(=O)(=O)c1cccc(NC(=S)N/N=C/c2cccc(O)c2)c1` is 2.96%.
In the case of `COc1cc(/C=N/NC(=S)Nc2cccc(S(=O)(=O)N(C)C)c2)cc(OC)c1O`, the inhibition is -1.97%.
On to `COc1cc(/C=N/NC(=S)Nc2cccc(C(=O)O)c2)cc(OC)c1OC`, for which the inhibition is 7.41%.
Next, `CCOC(=O)N1CCN(c2c(N3CCN(c4ccccc4OC)CC3)c(=O)c2=O)CC1`: 8.07%; `O=C(COC(=O)c1ccc(Cl)c(S(=O)(=O)N2CCCCC2)c1)NCc1ccco1`: 5.55%; `CCC(C)NS(=O)(=O)c1ccc(OCC(=O)Nc2ccc(F)cc2F)cc1` (stereo unspecified): 4.64%.
The figure for `CCCOc1ccc(/C(O)=C2/C(=O)C(=O)N(CCCn3ccnc3)C2c2ccco2)cc1` (stereo unspecified) is 7.22%; for `COc1ccc(NC(=O)CN(c2cc(C)cc(C)c2)S(=O)(=O)c2c(C)n[nH]c2C)cc1` it is 6.02%.
The figure for `C=CCc1ccc(OCCCCN2CC(C)OC(C)C2)c(OC)c1` (stereo unspecified) is 16.2%; for `C=CCc1cc(Cl)ccc1OCCN1CC(C)OC(C)C1` (stereo unspecified) it is 26.3%.
As to `CC(=O)C1=C(O)C(=O)N(c2ccc(F)cc2)C1c1ccc(C)cc1` (stereo unspecified), the inhibition was 9.06%.
Take `COc1ccc(Br)cc1CN1CCSCC1`: the inhibition is 19.9%.
For the molecule `COc1ccc(CN2CCN(Cc3c[nH]c4ccccc34)CC2)cc1`, the inhibition is 30.3%.
As for `COc1ccc(C(=O)C2CCCN(Cc3c[nH]c4ccccc34)C2)c(OC)c1` (stereo unspecified), the inhibition is -5.48%.
As to `COc1ccc(S(=O)(=O)N2CCN(Cc3c[nH]c4ccccc34)CC2)cc1`, the inhibition is -10.1%.
Consider `COc1ccc(Br)cc1CN1CCN(S(=O)(=O)Cc2ccccc2)CC1`, for which the inhibition is 19.2%.
As to `COc1ccc(Br)cc1CN1CCCCCCC1`, the inhibition is 11.8%.
Next, `c1ccc(CN2CCN(Cc3c[nH]c4ccccc34)CC2)cc1`: 8.7%; `COc1ccc(Br)cc1CN1CCCCCC1`: 25.6%; `CCOc1ccc(NC(=O)Nc2c(C)n(C)n(-c3ccccc3)c2=O)cc1`: 0.15%.
As to `O=C(NCc1ccc(F)cc1)C1CCCN(S(=O)(=O)c2ccc(Br)s2)C1` (stereo unspecified), the inhibition is 5.11%.
Turning to `COc1ccccc1NC(=O)C1=C(C)Nc2nc(-c3cccs3)nn2C1c1cccc(O)c1` (stereo unspecified), the inhibition was 3.45%.
On to `Cc1c(C(=O)OCC(=O)Nc2c(C)n(C)n(-c3ccccc3)c2=O)cccc1[N+](=O)[O-]`, for which the inhibition is -3.37%.
